The supplement of paper PMC7411054
Structures can show the parent of a compound that is named as a salt.

What was measured:
Conditions in all cases: treatment time: 24 h
[1] = system: A549-ACTB-RAB5A; test: lowest phenotypically active concentration; higher = less potent
How it was run: (§1)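 Phenotypic activity depended on meeting both a deviation and a reproducibility criterion. The fifteen gene-edited A549, HepG2 and WPMY1 reporter lines were treated at 0.3, 1, 3 or 9 µM for 24 h, four wells each, then imaged live with features normalised to solvent control wells. Deviation required ≥3 of 4 wells past the 95th percentile of control Euclidean distances, and reproducibility a median replicate Pearson correlation above the 95th percentile of non-replicates.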

[2] = system: A549-CANX-COX4; test: as above
How it was run: as §1

[3] = system: A549-GM130-SQSTM1; test: as above
How it was run: as §1

[4] = system: A549-TP53BP1-CLTA; test: as above
How it was run: as §1

[5] = system: A549-TUBA1B-RELA; test: as above
How it was run: as §1

[6] = system: A549-ACTB-RAB5A; test: phenotypically active (imaging signature differs from DMSO and reproducible) at any of 0.3-9 uM (binary (1 = active, 0 = inactive)); higher = active
How it was run: as §1

[7] = system: A549-CANX-COX4; test: as above
How it was run: as §1

[8] = system: A549-GM130-SQSTM1; test: as above
How it was run: as §1

[9] = system: A549-TP53BP1-CLTA; test: as above
How it was run: as §1

[10] = system: A549-TUBA1B-RELA; test: as above
How it was run: as §1

[11] = system: HepG2-ACTB-RAB5A; test: as above
How it was run: as §1

[12] = system: HepG2-CANX-COX4; test: as above
How it was run: as §1

[13] = system: HepG2-GM130-SQSTM1; test: as above
How it was run: as §1

[14] = system: HepG2-TP53BP1-CLTA; test: as above
How it was run: as §1

[15] = system: HepG2-TUBA1B-RELA; test: as above
How it was run: as §1

[16] = system: WPMY1-ACTB-RAB5A; test: as above
How it was run: as §1

[17] = system: WPMY1-CANX-COX4; test: as above
How it was run: as §1

[18] = system: WPMY1-GM130-SQSTM1; test: as above
How it was run: as §1

[19] = system: WPMY1-TP53BP1-CLTA; test: as above
How it was run: as §1

[20] = system: WPMY1-TUBA1B-RELA; test: as above
How it was run: as §1

| Compound | lowest phenotypically active concentration [1] | lowest phenotypically active concentration [2] | lowest phenotypically active concentration [3] | lowest phenotypically active concentration [4] | lowest phenotypically active concentration [5] | phenotypically active [6] | phenotypically active [7] | phenotypically active [8] | phenotypically active [9] | phenotypically active [10] | phenotypically active [11] | phenotypically active [12] | phenotypically active [13] | phenotypically active [14] | phenotypically active [15] | phenotypically active [16] | phenotypically active [17] | phenotypically active [18] | phenotypically active [19] | phenotypically active [20] |
| --- | --- | --- | --- | --- | --- | --- | --- | --- | --- | --- | --- | --- | --- | --- | --- | --- | --- | --- | --- | --- |
| CC[C@@H]1C(=O)N(C)c2cnc(Nc3ccc(C(=O)NC4CCN(C)CC4)cc3OC)nc2N1C1CCCC1 | ≤ 0.3 µM | ≤ 0.3 µM | 1 µM | ≤ 0.3 µM | ≤ 0.3 µM | 1 (active) | 1 (active) | 1 (active) | 1 (active) | 1 (active) | 1 (active) | 1 (active) | 1 (active) | 1 (active) | 1 (active) | 1 (active) | 1 (active) | 1 (active) | 1 (active) | 1 (active) |
| O=C1NC(=O)[C@@H](c2cn3c4c(cccc24)CCC3)[C@@H]1c1c[nH]c2ccccc12 [tivantinib] | 1 µM | 1 µM | 1 µM | 1 µM | 3 µM | 1 (active) | 1 (active) | 1 (active) | 1 (active) | 1 (active) | 1 (active) | 1 (active) | 1 (active) | 1 (active) | 1 (active) | 1 (active) | 1 (active) | 1 (active) | 1 (active) | 1 (active) |
| Cc1cc(Nc2nc(N[C@@H](C)c3ncc(F)cn3)ncc2Cl)n[nH]1 | 3 µM | 3 µM | 3 µM | 3 µM | 1 µM | 1 (active) | 1 (active) | 1 (active) | 1 (active) | 1 (active) | 1 (active) | 1 (active) | 1 (active) | 1 (active) | 1 (active) | 1 (active) | 1 (active) | 1 (active) | 1 (active) | 1 (active) |
| C[C@@H](N)[C@H]1CC[C@H](C(=O)Nc2ccncc2)CC1 | 3 µM | 9 µM | 9 µM | 3 µM | 9 µM | 1 (active) | 1 (active) | 1 (active) | 1 (active) | 1 (active) | 1 (active) | 1 (active) | 1 (active) | 1 (active) | 1 (active) | 1 (active) | 1 (active) | 1 (active) | 1 (active) | 1 (active) |
| Fc1ccccc1CNCc1ccc(-c2ccnc3[nH]ccc23)cc1 [OXA 06 dihydrochloride] | ≤ 0.3 µM | 1 µM | 3 µM | 1 µM | 1 µM | 1 (active) | 1 (active) | 1 (active) | 1 (active) | 1 (active) | 1 (active) | 1 (active) | 1 (active) | 1 (active) | 1 (active) | 1 (active) | 1 (active) | 1 (active) | 1 (active) | 1 (active) |
| O=C(OC12CC3CC(CC(C3)C1)C2)c1ccc(NCc2cc(O)ccc2O)cc1 [Adaphostin] | 1 µM | 9 µM | 9 µM | 9 µM | 3 µM | 1 (active) | 1 (active) | 1 (active) | 1 (active) | 1 (active) | 1 (active) | 1 (active) | 1 (active) | 1 (active) | 1 (active) | 1 (active) | 1 (active) | 1 (active) | 1 (active) | 1 (active) |
| Cc1c(C(=O)N2CCOc3ccc(-c4ccc(N)nc4)cc3C2)ccc(S(C)(=O)=O)c1F | 1 µM | 3 µM | 3 µM | 3 µM | 1 µM | 1 (active) | 1 (active) | 1 (active) | 1 (active) | 1 (active) | 1 (active) | 1 (active) | 1 (active) | 1 (active) | 1 (active) | 1 (active) | 1 (active) | 1 (active) | 1 (active) | 1 (active) |
| COC(=O)Nc1nc2ccc(C(=O)c3cccs3)cc2[nH]1 [Nocodazole] | ≤ 0.3 µM | ≤ 0.3 µM | ≤ 0.3 µM | ≤ 0.3 µM | ≤ 0.3 µM | 1 (active) | 1 (active) | 1 (active) | 1 (active) | 1 (active) | 1 (active) | 1 (active) | 1 (active) | 1 (active) | 1 (active) | 1 (active) | 1 (active) | 1 (active) | 1 (active) | 1 (active) |
| Oc1cccc(Nc2ccnc3cc(-c4cccc(CN5CCOCC5)c4)sc23)c1 [LCB 03-0110 dihydrochloride] | 1 µM | 3 µM | 1 µM | 3 µM | 1 µM | 1 (active) | 1 (active) | 1 (active) | 1 (active) | 1 (active) | 1 (active) | 1 (active) | 1 (active) | 1 (active) | 1 (active) | 1 (active) | 1 (active) | 1 (active) | 1 (active) | 1 (active) |
| COc1ccc(N(C)c2nc(C)nc3ccccc23)cc1 [MPC 6827 hydrochloride] | ≤ 0.3 µM | ≤ 0.3 µM | ≤ 0.3 µM | 1 µM | ≤ 0.3 µM | 1 (active) | 1 (active) | 1 (active) | 1 (active) | 1 (active) | 1 (active) | 1 (active) | 1 (active) | 1 (active) | 1 (active) | 1 (active) | 1 (active) | 1 (active) | 1 (active) | 1 (active) |
| CCN(CCO)CCCOc1ccc2c(Nc3cc(CC(=O)Nc4cccc(F)c4)n[nH]3)ncnc2c1 [barasertib-HQPA] | ≤ 0.3 µM | ≤ 0.3 µM | ≤ 0.3 µM | ≤ 0.3 µM | ≤ 0.3 µM | 1 (active) | 1 (active) | 1 (active) | 1 (active) | 1 (active) | 1 (active) | 1 (active) | 1 (active) | 1 (active) | 1 (active) | 1 (active) | 1 (active) | 1 (active) | 1 (active) | 1 (active) |
